A selection: hits, their analogues and other compounds. The true share with any hit is near 32%.
CYP2C9 activ – human CYP2C9 activators, primary screen, biochemical, luminescence; 1.4% of 96,000 active; Cytochrome P450 2C9 (Homo sapiens), P11712; recombinant CYP2C9, luciferin-H conversion; hits give high values; factor 1 = untreated enzyme, 0 = blocked; activation factor at 5 µM;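 active = activation factor of 2 or more for CYP2C9 at a 5 µM dose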;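 also: 0 = sulfaphenazole-blocked wells and 1 = vehicle-only wells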
PostGolgi ctrl – growth inhibition of yeast control strain, primary screen, counter-screen for post-Golgi transport modulator project | efflux-deficient yeast background strain, growth absorbance A615, 16 h | inhibition, % at 10 µM | 5% of 98,000 active | AID 738, 2007
CYP2C9 inhib – blockers of cytochrome P450 2C9 activity – biochemical, luminescence, ADME assay, primary screen; 20% of 96,000 active; P11712; inhibition, % at 5 µM; CYP2C9 Supersomes, luciferin-H conversion; AID 777, 2007;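 active = blocking of liver enzyme CYP2C9 beyond about 50% at 5 µM, limit read from the data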
PostGolgi yeast – phenotypic screen on post-Golgi transport, primary screen; inhibition, % at 10 µM; post-Golgi transport phenotypic cell assay; 0.9% of 98,000 active;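 also: yeast cells grown in 1536-well plates; yeast grown about 18 h at 30C before absorbance read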
CYP2C19 act – human CYP2C19 activators, primary screen, biochemical, luminescence | 96,000 tested, under 10 active | activation factor at 5 µM | recombinant CYP2C19, luciferin-H EGE luminescence; hits give high values; 0 = fully inhibited enzyme, 1 = untreated enzyme | AID 1025, 2008 | Cytochrome P450 2C19 (Homo sapiens), P33261;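 active = activation factor of at least 2 at 5 µM in the primary screen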;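 also: 0 = wells with 2.5 mM tranylcypromine and 1 = vehicle-only wells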
Target sequence (P33261 whole entry, looked up): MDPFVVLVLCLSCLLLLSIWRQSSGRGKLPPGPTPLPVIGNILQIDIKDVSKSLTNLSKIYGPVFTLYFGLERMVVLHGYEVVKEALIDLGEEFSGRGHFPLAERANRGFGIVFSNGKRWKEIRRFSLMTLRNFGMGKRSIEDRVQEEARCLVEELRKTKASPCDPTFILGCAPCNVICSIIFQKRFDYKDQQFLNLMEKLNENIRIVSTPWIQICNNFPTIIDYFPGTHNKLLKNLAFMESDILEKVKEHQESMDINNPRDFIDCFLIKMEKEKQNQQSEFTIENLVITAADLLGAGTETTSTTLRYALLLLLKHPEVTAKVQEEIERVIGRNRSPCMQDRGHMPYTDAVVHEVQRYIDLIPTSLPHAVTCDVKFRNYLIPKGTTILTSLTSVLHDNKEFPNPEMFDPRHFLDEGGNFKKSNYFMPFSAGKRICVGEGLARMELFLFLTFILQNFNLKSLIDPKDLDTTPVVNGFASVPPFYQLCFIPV
CYP2C19 inh – blockers of cytochrome P450 2C19 activity – biochemical, luminescence, ADME assay, primary screen. AID 778, 2007. inhibition, % at 5 µM. P33261. 21% of 96,000 active. CYP2C19 Supersomes, luciferin-H EGE luminescence, 30 min;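 active = CYP2C19 inhibition above a set limit at 5 µM in the primary screen, cut at about 50% in these data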;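 also: plate controls were negative control wells for no effect and 2.5 mM tranylcypromine positive control for full effect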
* = called active by the depositor; x = not tested or not shown. Rule as the data show it, unless noted: active = inhibition above about 30%; inactive = the rest.

SMILES	CYP2C9 activ	PostGolgi ctrl	CYP2C9 inhib	PostGolgi yeast	CYP2C19 act	CYP2C19 inh
CCOc1ccc(-n2cc(C(=O)Nc3cccc(Cl)c3)c3cc(OC)c(OC)cc3c2=O)cc1	0.4	13.8	59.4*	4.2	0.6	36.3
O=C(c1ccco1)N1CCN(C(=O)C(Sc2ccccc2)c2ccccc2)CC1 (stereo not drawn)	0.2	1.1	83.4*	9.8	0.2	78.2*
c1ccc(CCCc2nc(-c3ccccn3)no2)cc1	0.8	4.0	23.7	2.6	0.3	65.2*
CCCN(CCC)c1ncnc2c1cnn2-c1ccc(OC)cc1	0.9	21.3	7.8	2.6	0.9	10.5
Cc1cc(C)cc(N2C(=O)C3C4C=CC(C4)C3C2=O)c1 (stereo not drawn)	1.1	4.4	-6.5	-0.3	0.4	62.7*
CCOC(=O)C1CCN(S(=O)(=O)c2cccc(-c3cn4ccccc4n3)c2)CC1	0.6	13.3	37.8	9.8	0.7	32.3
CC(C)(C)c1ccc(OCCCC(=O)NC2=NCCS2)cc1	0.7	12.1	32.2	-1.1	0.4	64.8*
COc1ccc(NC(=O)C2CCN(C(=O)c3cccs3)CC2)cc1OC	1.3	9.5	-29.8	-6.9	1	-4.8
Cc1ccc(C2CC(c3cccc(Cl)c3)n3nc(N)nc3N2)cc1 (stereo not drawn)	1.1	0.5	-5.7	8.0	0.8	23.2
C=CCSc1nnc(NC(=O)c2nc(SCC)ncc2Cl)s1	0.7	33.0*	33.9	7.5	1	-1.8
O=C(O)c1cc(NCc2cccs2)ccc1N1CCOCC1	1	5.2	-1.2	-6.6	1	-1.7
N#Cc1c(SCC(N)=O)nc2c(c1-c1ccc(O)cc1)CCCC2	1.3	2.0	-31.7	11.9	1.1	-7.2
CCOn1c(=O)c(-c2cccs2)[n+]([O-])c2ccccc21	0.5	41.5*	52.8*	-4.7	0.4	57.5*
COc1ccc2[nH]c(=O)c(CN(CCc3cccc(C)c3)C(C)=O)cc2c1	0.4	20.8	63.0*	1.3	0.1	85.6*
COc1ccc(N2CC(C(=O)NCc3cccnc3)CC2=O)cc1 (stereo not drawn)	0.9	2.8	8.5	-10.2	0.9	10.1
COc1ccc2c(c1)CCc1c(C(=O)NCCc3ccc(OC)c(OC)c3)noc1-2	0.5	-4.3	54.0*	-3.5	0.7	33.2
COc1cc2[nH]c(=S)n(NC(=O)CC(C)C)c(=O)c2cc1OC	1	13.5	2.2	0.8	1	1.6
COC(=O)c1ccc2ccn(CC(=O)NC3CCCCC3)c2c1	0.6	11.4	44.2	2.0	0.7	25.5
Cc1ccc(-c2cc(-c3cccc(F)c3)n[nH]2)c(O)c1	0.3	42.6*	70.1*	-7.3	0.7	25.9
CCCc1ccc(C(=O)NNC(=O)c2ccc(Cl)cc2)cc1	1	11.6	4.9	8.6	1.1	-9.3
O=c1o[nH]c(-c2ccccc2)c1C1=NCCCCC1	x	10.8	x	3.2	x	x
COc1cc(N=c2ssnc2Cl)cc(OC)c1	0	6.5	99.7*	-7.7	0.5	47.9
O=C(c1ccccc1)c1ccc(N2CCNCC2)cc1	0.6	24.9	44.2	-2.5	0.2	76.9*
O=c1c(-c2cccc3ccccc23)[n+]([O-])c2ccccc2n1O	0.3	3.2	75.0*	15.0	1.1	-9.5
Cc1c(C(=O)N2CCc3ccccc32)oc2c1C(=O)CC(C)(C)C2	0.8	9.8	23.1	4.1	0.9	10.7
SMILES	CYP2C9 activ	PostGolgi ctrl	CYP2C9 inhib	PostGolgi yeast	CYP2C19 act	CYP2C19 inh
O=C(CCN1CCN(c2ccccc2F)CC1)c1ccc(Br)cc1	0.7	18.4	34.5	6.0	0.5	50.2*
CCc1cc(=O)oc2cc(C)c3c(C)coc3c12	0.8	3.3	16.8	23.0	0.4	63.0*
CCN(CC)C(=O)CSc1nc2ccccc2c(=O)n1OC(C)C	0.4	14.3	57.8*	0.0	0.9	6.0
CN(C1CCS(=O)(=O)C1)S(=O)(=O)c1ccc(N2CCCC2=O)cc1 (stereo not drawn)	0.8	5.8	16.6	1.1	1	-1.6
O=C(CC1Oc2ccc(Cl)cc2NC1=O)NC1CCCCCC1 (stereo not drawn)	1.3	14.2	-27.4	0.7	1	1.0
Cc1ccc(CNC(=O)c2cccc(OCc3c(C)noc3C)c2)cc1	0.7	23.5	29.4	-4.4	0.4	57.5*
COc1ccc(C)cc1N(CC(=O)NC1CCCC1)C(=O)CCC(=O)Nc1cc(C)on1	0.6	3.4	40.1	-4.9	0.7	29.4
CC(C)c1ccc(OCC(=O)NC(=S)Nc2ccc3c4c(cccc24)CC3)cc1	1.3	2.7	-25.3	3.7	1	-3.6
CCOC(=O)c1sc2cc([N+](=O)[O-])cc(SCC(=O)OC)c2c1N	0.1	-1.8	87.3*	-6.5	0.4	60.1*
CCCNC(=O)c1ccc2c(c1)C1C3CCC(C3)C1C(c1ccccc1)N2 (stereo not drawn)	0	35.6*	100.0*	-3.1	0.1	88.7*
CC(=O)N1N=C(c2cccc([N+](=O)[O-])c2)OC1c1ccc(Cl)cc1Cl (stereo not drawn)	0.2	33.8*	77.7*	9.6	0.3	73.3*
Cc1cccc(-n2ccnc2SCC(=O)Nc2nccs2)c1	0.5	8.6	49.0	6.1	0.4	59.9*
COc1cc2c(cc1OC)C(COc1ccc(F)cc1)N(C(=O)c1ccco1)CC2 (stereo not drawn)	0.2	21.5	75.6*	-3.6	0.1	86.2*
Cc1csc(SCC(=O)Nc2sc3c(c2C#N)CCC3)n1	0.3	32.4*	69.3*	28.7	0.9	9.2
CC1CCc2c(sc3nc(CN4CCOCC4)nc(NS(=O)(=O)c4cccc([N+](=O)[O-])c4)c23)C1 (stereo not drawn)	0.2	22.6	84.1*	-1.6	0.7	26.3
CCOC(=O)c1c(NC(=O)c2cccs2)sc2c1CCN(C(=O)OCC)C2	0.6	18.4	43.3	9.7	0.6	36.8
c1ccc2c(c1)ncn2Cc1nnc2sc(-c3ccc4c(c3)OCO4)nn12	0.2	-0.1	81.1*	-0.9	0.9	8.1
Cc1ccc(SCC2CNc3nc4ccccc4c(=O)n32)c(C)c1 (stereo not drawn)	1	24.4	3.9	-3.6	0.9	14.2
COc1ccccc1NC(=O)C(C)N1CCN(C/C=C/c2ccccc2)CC1 (stereo not drawn)	0.6	3.4	36.8	10.5	0.4	60.0*
COC(=O)Cn1ncc2c(C)n(Cc3ccccc3)c(C)c2c1=O	0.6	0.9	40.5	-2.9	0.2	84.5*
CC1CCN(c2cc(N3CCC(C)CC3)c([N+](=O)[O-])cc2/C=C(\C#N)c2nn(-c3ccccc3)c(N)c2C#N)CC1	0.2	5.6	80.8*	-10.2	0.5	51.0*
CCC(C)N(C(=O)Cn1nnc2ccccc21)C(C(=O)Nc1ccc(F)cc1)c1cccc(OC)c1 (stereo not drawn)	0.8	9.0	18.9	9.7	0.7	27.0
